From paper PMC4336329 (PLoS ONE, 2015)
The whole screen tested about 310,000 compounds, of which about 14,000 (4.5%) showed an effect of 50% or more. The effect is printed as a negative number. This excerpt belongs to a sample that is enriched for strong results.

The molecules below were run against human ether-à-go-go-related gene (hERG) potassium channel (human, UniProt Q12809) (assay: primary screen, population patch clamp on CHO cells stably expressing hERG; higher = less effect of the substance).
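Further: peak tail current of the secondary pulse compared with the same well before compound.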

Sequence of human ether-à-go-go-related gene (hERG) potassium channel (Q12809 whole entry, looked up): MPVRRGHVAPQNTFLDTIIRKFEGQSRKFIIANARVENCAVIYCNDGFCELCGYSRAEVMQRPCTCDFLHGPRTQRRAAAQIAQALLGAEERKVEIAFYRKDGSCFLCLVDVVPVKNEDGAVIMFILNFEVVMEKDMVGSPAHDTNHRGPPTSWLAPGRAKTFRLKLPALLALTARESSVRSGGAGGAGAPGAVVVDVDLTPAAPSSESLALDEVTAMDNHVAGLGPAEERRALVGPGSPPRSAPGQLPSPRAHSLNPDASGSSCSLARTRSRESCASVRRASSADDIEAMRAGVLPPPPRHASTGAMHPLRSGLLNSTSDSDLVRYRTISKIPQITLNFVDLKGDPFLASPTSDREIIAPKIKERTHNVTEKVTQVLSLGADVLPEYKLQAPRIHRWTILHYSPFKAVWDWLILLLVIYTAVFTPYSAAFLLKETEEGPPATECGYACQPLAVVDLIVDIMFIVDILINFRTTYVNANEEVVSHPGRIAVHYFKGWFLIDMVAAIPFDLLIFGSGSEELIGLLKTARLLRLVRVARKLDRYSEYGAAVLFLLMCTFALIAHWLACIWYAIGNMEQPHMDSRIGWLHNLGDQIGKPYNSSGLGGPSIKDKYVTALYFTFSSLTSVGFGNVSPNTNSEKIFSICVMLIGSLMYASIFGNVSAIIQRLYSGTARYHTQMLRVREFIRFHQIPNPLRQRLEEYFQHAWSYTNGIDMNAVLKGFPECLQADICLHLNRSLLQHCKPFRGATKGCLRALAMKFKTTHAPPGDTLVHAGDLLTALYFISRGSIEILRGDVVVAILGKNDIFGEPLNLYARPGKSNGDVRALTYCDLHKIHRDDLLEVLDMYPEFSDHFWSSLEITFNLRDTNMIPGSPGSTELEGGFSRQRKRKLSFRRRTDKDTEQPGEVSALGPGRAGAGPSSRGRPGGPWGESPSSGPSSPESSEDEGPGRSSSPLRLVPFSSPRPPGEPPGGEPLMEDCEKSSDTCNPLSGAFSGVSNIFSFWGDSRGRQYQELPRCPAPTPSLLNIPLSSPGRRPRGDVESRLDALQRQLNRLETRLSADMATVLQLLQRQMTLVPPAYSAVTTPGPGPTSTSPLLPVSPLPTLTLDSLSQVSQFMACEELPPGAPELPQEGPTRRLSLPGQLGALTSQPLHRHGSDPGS

| SMILES | hERG current change (%, negative = inhibition) at 10uM [%] |
| --- | --- |
| CCOC(=O)C1(CCc2ccccc2)CCN(C(=O)c2cccc(C)n2)CC1 | -11.4 |
| Cc1ccc(S(=O)(=O)N2CCN(c3ncccn3)CC2)cc1C | 13.9 |
| Cc1ccc(C(=O)Nc2cc(S(=O)(=O)N3CCOCC3)ccc2N2CCCC2)cc1 | -8.42 |
| CSc1ccc(CN2CCC(Oc3ccc(C(=O)N4CCCC4)cc3)CC2)cc1 | -71.1 |
| Cc1ccc(Cn2c(CN(C)Cc3ccccc3)nc3c2c(=O)n(C)c(=O)n3C)cc1 | -21.5 |
| CC(=O)NC1CC2CCCC(C1)N2CC(=O)Nc1ccccc1 (centres unmarked) | 4.65 |
| Cc1ccc(S(=O)(=O)NCCC(=O)N2CCN(c3cccc(Cl)c3)CC2)cc1C | 4.35 |
| CC1CCCC(NC(=O)CCn2c(=O)oc3ccccc32)C1C (centres unmarked) | -18.4 |
| CCCCCNC(=O)C(C)Sc1ccc(Cl)cc1 (centres unmarked) | 10.9 |
| COc1ccc(NC(=O)CN(C)C(=O)c2ccccc2SCC(=O)N2CCCC2)cc1 | 10.5 |
| CCN1CCN(C(c2ccccc2)c2sc3nc(C)nn3c2O)CC1 (centres unmarked) | -9.32 |
| COc1ccc2sc(-c3ccccc3OC)c(-c3ccc4c(c3)OCCO4)c2c1 | 17.2 |
| COc1ccc(-c2nnc(SCC#CCO)o2)cc1OC | 4.93 |
| Nn1c(SCC(=O)N2CCCc3ccccc32)nnc1-c1ccccc1 | 2.21 |
| O=C(O)c1cccc(-n2cccc2/C=N/O)c1 | 11.4 |
| Clc1ccc(-c2nc3nc4ccccc4nc3n2Cc2ccco2)cc1 | -12.3 |
| CCn1c(SC)nnc1-c1sc2cc(Cl)ccc2c1Cl | -55.4 |
| CC(=O)c1ccc(OCC(=O)NCC2(N3CCCCC3)CCCCC2)cc1 | 4.71 |
| CC(C)C(=O)Nc1ccc([N+](=O)[O-])cc1Br | -5.22 |
| CN1CCN(CCNC(=O)Nc2ccc(Cl)cc2)CC1 | -0.17 |
| COc1ccc(/C=C/C(=O)N(Cc2cccs2)C2CCS(=O)(=O)C2)cc1 (centres unmarked) | -48.6 |
| COc1cc(C(=O)NCCC(c2ccccc2)c2ccccc2)cc(OC)c1OC | 0.15 |
| Cc1ccc(Cn2c(SCC(C)C)nc3c2c(=O)n(C)c(=O)n3C)cc1 | 4.03 |
| COc1cc(C(Nc2ccc3c(c2)OCO3)C(=O)NC2CCCCC2)cc(OC)c1OC (centres unmarked) | -61.7 |
| Cc1cccc(Nc2cc(C)nc3ccccc23)c1.Cl | -65.4 |
| O=C(COc1cccc2cccnc12)Nc1ccccc1N1CCOCC1 | -37.7 |
| O=C1CCN(CCc2ccccc2)CCN1[C@H](CSc1ccccc1)c1ccccc1 | -78.7 |

| SMILES | hERG current change (%, negative = inhibition) at 10uM [%] |
| --- | --- |
| CN1CCN(C(=O)CSc2ccc(C(F)(F)F)cc2[N+](=O)[O-])CC1 | -10.2 |
| CCCCn1c(=N)n(CC(O)c2ccccc2)c2ccccc21.Cl (centres unmarked) | -64.9 |
| COc1ccc(C2=Nn3c(nnc3-c3ccccn3)SC2)cc1OC | -34.3 |
| COc1ccc(C2c3ccc(O)cc3Oc3ncn(Cc4ccco4)c(=N)c32)cc1 (centres unmarked) | -71.9 |
| O=C(NCc1ccccc1CN1CCCC1)c1cccc(S(=O)(=O)N2CCCC2)c1 | -55.1 |
| O=C(CCCn1c(=S)[nH]c2cc3c(cc2c1=O)OCO3)N1CCN(c2ccccc2F)CC1 | 20.6 |
| CC(C(=O)N(C)CC(=O)Nc1ccccc1C(F)(F)F)N1C(=O)c2ccccc2C1=O (centres unmarked) | -10.7 |
| Cc1sc2ncnc(N3CCC(C(=O)Nc4ccc(Cl)c(Cl)c4)CC3)c2c1C | -7.26 |
| O=C(NC1CC1)C1CCN(C2CCN(C(=O)/C=C/c3cccc(F)c3F)CC2)CC1 | -22.1 |
| Br.CCc1nnc2n1N=C(c1cccc([N+](=O)[O-])c1)CS2 | -32.1 |
| Clc1ccc(Oc2ncnc3oc(-c4ccccc4)cc23)cc1 | 4.39 |
| Cc1ccn2cc(C(=O)N3CCN(c4cnn(-c5ccccc5)c(=O)c4Cl)CC3)nc2c1 | -46.7 |
| Cc1cc(C)nc(NC(=O)CSc2nn(C)c(=S)s2)n1 | -0.37 |
| COCCn1c(SCC(=O)N(C)c2c(N)n(Cc3ccccc3)c(=O)[nH]c2=O)nnc1-c1cccc(C)c1 | 24.7 |
| O=C(NCC(O)c1ccc([N+](=O)[O-])cc1)C(c1ccccc1)c1ccccc1 (centres unmarked) | -46.2 |
| COc1ccccc1CC(=O)NC1CCCc2ccccc21 (centres unmarked) | -32.8 |
| COc1ccccc1C(=O)NNC(=O)c1ccccc1Br | 23 |
| CCO[C@@H]1OC(C(=O)NCc2nc3ccccc3[nH]2)=C[C@H](c2ccccc2)[C@H]1CCCO | -25.4 |
| COc1ccc(CCNCc2ccc(OCc3ccccc3)cc2)cc1 | -41.6 |
| Cc1ccc2c(c1)N(CC(=O)N1CCN(c3nc4ccccc4s3)CC1)C(=O)C(C)O2 (centres unmarked) | -54.5 |
| CS(=O)(=O)c1ccc(-c2cc(Br)sc2-c2ccc(F)cc2)cc1 | 16.4 |
| COc1ccc(NC(=O)COc2cccc(-n3cnnn3)c2)cc1Cl | 24 |
| CC(=O)N1CCCC(N2CCN(c3cccc(C(F)(F)F)c3)CC2)C1 (centres unmarked) | -3.73 |
| CC(Cl)C(=O)Nc1cc(C(F)(F)F)ccc1N1CCOCC1 (centres unmarked) | 2.38 |
| CC(=O)Oc1ccc2oc(-c3ccccc3)c(C(N)=O)c2c1 | -14.1 |
| O=C(O)c1ccc(/C=N/NC(=O)C2CC2(c2ccccc2)c2ccccc2)cc1 (centres unmarked) | 17.9 |
